# Experimental data as given in paper PMC7862700, “An all-to-all approach to the identification of sequence-specific readers for epigenetic DNA modifications on cytosine”.
# Assays:
# Assay in all cases: DAPPL (digital affinity profiling via proximity ligation, sequencing); 10 mM Tris-HCl pH 7.5, 50 mM NaCl, 1 mM DTT, 4% glycerol, room temperature, 30 min; GST-TFs on glutathione beads, 16-mer random dsDNA library, 0.1% formaldehyde crosslink after washing; high values mean tight binding
# FEV = biological target: T1, FEV (Homo sapiens, UniProt Q99581 1-238); settings: protein: recombinant; tags: N-terminal GST; dsDNA, one strand shown
# T1 sequence: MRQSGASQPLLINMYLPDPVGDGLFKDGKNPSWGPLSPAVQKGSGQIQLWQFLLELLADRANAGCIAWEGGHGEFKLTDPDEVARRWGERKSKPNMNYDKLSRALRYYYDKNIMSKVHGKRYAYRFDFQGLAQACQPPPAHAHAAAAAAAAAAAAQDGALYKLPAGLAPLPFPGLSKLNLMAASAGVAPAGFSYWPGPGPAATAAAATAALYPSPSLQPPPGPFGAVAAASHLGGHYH
# Outline: (§1)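 Yeast served to express human transcription factors as GST fusions, which were then captured on glutathione beads and labelled with DNA barcodes. Pooled with a tag-only sample, they were incubated with 200 nmole of a 16-mer random double-stranded DNA library for 30 min at room temperature in Tris/NaCl/DTT/glycerol buffer, washed, crosslinked with 0.1% formaldehyde, ligated by proximity, amplified by PCR and sequenced. Dividing each hexamer's read frequency for a factor by its frequency for the tag-only sample gives the binding signal.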
# ETV5 = ETV5 (Homo sapiens, UniProt P41161 1-510); settings: protein: recombinant; tags: N-terminal GST; dsDNA, one strand shown
# Chain of ETV5 (P41161 whole entry): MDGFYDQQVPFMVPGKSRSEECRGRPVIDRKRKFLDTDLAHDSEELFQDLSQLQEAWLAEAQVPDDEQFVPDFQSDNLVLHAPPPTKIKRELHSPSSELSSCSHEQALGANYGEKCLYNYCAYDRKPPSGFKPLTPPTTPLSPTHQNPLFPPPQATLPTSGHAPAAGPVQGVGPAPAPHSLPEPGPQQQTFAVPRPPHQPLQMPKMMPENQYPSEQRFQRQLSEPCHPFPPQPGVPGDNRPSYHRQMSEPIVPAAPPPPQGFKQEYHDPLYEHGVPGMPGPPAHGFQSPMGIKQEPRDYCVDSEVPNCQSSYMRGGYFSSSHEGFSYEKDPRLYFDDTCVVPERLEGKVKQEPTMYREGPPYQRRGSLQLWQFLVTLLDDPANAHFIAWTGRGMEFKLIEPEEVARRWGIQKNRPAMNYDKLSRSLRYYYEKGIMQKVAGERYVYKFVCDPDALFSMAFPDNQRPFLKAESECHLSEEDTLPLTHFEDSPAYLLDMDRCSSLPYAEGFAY
# Outline: as §1
# HSF1 = HSF1 (Homo sapiens, UniProt Q00613 1-529); settings: protein: recombinant; tags: N-terminal GST; chain copies: 3; dsDNA, one strand shown
# Chain of HSF1 (Q00613 whole entry): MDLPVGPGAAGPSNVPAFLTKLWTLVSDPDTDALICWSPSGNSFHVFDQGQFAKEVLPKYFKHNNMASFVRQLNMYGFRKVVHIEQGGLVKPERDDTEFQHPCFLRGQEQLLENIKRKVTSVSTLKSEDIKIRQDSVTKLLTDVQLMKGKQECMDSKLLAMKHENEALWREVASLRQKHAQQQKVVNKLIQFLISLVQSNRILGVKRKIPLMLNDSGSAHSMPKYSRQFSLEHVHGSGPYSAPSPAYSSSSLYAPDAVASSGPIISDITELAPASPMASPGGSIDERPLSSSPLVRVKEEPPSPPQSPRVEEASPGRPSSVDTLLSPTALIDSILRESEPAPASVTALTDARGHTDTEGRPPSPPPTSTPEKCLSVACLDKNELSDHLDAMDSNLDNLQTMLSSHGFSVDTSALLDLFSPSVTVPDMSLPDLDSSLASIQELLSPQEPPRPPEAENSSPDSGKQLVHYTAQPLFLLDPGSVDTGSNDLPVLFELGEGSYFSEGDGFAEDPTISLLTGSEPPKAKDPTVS
# Outline: as §1
# SPIC = biological target: T2, SPIC (Homo sapiens, UniProt Q8N5J4 1-248); settings: protein: recombinant; tags: N-terminal GST; dsDNA, one strand shown
# T2 sequence: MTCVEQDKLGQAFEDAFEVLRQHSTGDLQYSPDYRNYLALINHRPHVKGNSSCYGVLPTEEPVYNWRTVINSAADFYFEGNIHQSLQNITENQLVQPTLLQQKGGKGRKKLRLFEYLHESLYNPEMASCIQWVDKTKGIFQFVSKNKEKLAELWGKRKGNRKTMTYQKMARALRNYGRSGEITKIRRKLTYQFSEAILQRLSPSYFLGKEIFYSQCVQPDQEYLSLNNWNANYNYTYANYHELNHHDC
# Outline: as §1
# ELF4 = ELF4 (Homo sapiens, UniProt Q99607 1-663); settings: protein: recombinant; tags: N-terminal GST; dsDNA, one strand shown
# Chain of ELF4 (Q99607 whole entry): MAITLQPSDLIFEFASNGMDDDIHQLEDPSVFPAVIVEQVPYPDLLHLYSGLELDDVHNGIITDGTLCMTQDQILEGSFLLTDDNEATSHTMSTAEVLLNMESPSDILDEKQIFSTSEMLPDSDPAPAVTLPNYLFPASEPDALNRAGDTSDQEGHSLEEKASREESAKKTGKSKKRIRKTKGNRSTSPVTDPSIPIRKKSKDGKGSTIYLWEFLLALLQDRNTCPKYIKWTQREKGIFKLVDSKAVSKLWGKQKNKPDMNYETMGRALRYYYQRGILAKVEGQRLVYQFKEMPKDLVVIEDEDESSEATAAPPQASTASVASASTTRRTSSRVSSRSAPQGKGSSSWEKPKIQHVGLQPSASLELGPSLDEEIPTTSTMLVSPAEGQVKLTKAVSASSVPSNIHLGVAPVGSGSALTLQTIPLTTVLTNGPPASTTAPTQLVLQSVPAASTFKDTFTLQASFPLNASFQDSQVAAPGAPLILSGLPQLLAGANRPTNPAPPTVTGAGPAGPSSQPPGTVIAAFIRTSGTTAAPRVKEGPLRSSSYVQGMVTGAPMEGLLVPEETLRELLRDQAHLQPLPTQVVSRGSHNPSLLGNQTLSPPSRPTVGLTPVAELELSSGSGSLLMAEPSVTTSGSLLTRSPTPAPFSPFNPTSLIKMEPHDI
# Outline: as §1
# ELK4 = biological target: T3, ELK4 (Homo sapiens, UniProt P28324-2 1-405); settings: protein: recombinant; tags: N-terminal GST; dsDNA, one strand shown
# T3 sequence: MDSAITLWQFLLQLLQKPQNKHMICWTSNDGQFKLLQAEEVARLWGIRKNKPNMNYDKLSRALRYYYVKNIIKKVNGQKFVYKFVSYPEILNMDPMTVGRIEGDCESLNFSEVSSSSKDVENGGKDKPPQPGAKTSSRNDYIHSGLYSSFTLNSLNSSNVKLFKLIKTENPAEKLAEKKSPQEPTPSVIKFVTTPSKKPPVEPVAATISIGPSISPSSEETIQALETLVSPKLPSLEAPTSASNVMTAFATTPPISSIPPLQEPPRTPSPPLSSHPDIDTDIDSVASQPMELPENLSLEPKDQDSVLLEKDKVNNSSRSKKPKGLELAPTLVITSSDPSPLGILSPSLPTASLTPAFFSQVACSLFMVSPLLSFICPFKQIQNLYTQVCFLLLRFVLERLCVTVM
# Outline: as §1
# ETV2 = biological target: T4, ETV2 (Homo sapiens, UniProt O00321 1-342); settings: protein: recombinant; tags: N-terminal GST; dsDNA, one strand shown
# T4 sequence: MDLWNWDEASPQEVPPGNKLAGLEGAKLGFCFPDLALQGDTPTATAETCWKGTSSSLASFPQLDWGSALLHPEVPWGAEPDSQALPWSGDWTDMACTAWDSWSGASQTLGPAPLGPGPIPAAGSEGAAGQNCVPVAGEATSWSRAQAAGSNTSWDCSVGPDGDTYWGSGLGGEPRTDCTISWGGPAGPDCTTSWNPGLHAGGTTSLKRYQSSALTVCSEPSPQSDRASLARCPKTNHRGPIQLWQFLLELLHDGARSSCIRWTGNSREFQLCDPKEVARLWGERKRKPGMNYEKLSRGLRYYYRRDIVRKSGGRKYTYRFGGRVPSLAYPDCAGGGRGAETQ
# Outline: as §1
# ELF3 = biological target: T5, ELF3 (Homo sapiens, UniProt P78545 1-371); settings: protein: recombinant; tags: N-terminal GST; dsDNA, one strand shown
# T5 sequence: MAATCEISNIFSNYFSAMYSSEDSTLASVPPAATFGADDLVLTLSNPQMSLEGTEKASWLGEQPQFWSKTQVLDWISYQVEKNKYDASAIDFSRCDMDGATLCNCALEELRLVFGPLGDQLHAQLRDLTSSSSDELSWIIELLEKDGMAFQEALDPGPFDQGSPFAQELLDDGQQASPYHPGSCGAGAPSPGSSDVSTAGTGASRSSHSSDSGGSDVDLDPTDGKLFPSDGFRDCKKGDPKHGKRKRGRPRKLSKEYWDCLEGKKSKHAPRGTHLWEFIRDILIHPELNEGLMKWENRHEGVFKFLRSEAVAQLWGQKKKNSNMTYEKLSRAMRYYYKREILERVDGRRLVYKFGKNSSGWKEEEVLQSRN
# Outline: as §1
# CRX = CRX (Homo sapiens, UniProt O43186 1-299); settings: protein: recombinant; tags: N-terminal GST; dsDNA, one strand shown
# Chain of CRX (O43186 whole entry): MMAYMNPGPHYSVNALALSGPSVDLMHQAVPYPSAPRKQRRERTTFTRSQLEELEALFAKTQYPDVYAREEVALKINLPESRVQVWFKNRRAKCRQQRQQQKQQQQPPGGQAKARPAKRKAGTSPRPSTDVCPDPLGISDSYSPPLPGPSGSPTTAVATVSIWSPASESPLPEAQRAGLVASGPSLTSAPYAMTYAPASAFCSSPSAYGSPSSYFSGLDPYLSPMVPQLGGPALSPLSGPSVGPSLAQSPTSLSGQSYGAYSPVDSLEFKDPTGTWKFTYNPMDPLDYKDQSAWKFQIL
# Outline: as §1
# ETV1 = ETV1 (Homo sapiens, UniProt P50549 1-477); settings: protein: recombinant; tags: N-terminal GST; dsDNA, one strand shown
# Chain of ETV1 (P50549 whole entry): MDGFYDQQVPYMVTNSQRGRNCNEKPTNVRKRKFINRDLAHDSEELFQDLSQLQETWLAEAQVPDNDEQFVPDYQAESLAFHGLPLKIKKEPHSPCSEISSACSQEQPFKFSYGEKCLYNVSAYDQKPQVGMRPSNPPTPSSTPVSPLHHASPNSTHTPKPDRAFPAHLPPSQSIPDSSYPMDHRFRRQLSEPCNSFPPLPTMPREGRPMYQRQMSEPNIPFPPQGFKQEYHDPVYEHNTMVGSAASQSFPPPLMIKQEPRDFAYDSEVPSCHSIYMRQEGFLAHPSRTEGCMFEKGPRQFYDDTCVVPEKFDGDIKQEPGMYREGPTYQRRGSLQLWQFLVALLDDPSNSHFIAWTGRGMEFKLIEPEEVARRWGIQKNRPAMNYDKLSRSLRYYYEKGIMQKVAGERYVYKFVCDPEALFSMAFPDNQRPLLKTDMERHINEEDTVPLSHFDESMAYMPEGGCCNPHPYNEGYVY
# Outline: as §1
sequence,measurement,setting,value
TATGTT,binding signal,FEV,"1.17 fold enrichment (6-mer frequency, TF over GST control)"
same,binding signal,ETV5,"1.15 fold enrichment (6-mer frequency, TF over GST control)"
same,binding signal,HSF1,"1.21 fold enrichment (6-mer frequency, TF over GST control)"
same,binding signal,SPIC,"1.06 fold enrichment (6-mer frequency, TF over GST control)"
same,binding signal,ELF4,"1.2 fold enrichment (6-mer frequency, TF over GST control)"
same,binding signal,ELK4,"1.29 fold enrichment (6-mer frequency, TF over GST control)"
same,binding signal,ETV2,"1.08 fold enrichment (6-mer frequency, TF over GST control)"
same,binding signal,ELF3,"1.1 fold enrichment (6-mer frequency, TF over GST control)"
same,binding signal,CRX,"1.26 fold enrichment (6-mer frequency, TF over GST control)"
same,binding signal,ETV1,"1.1 fold enrichment (6-mer frequency, TF over GST control)"
